PubChem BioAssay (EPA / NIEHS)
Results filed as inconclusive are left out. More than one record can exist for a structure, and the calls need not agree. Active and inactive are the calls of the source. Rule for the calls: active = hit-call score of the fitted dose curve at least 0.9, where 1 is the maximum; inconclusive = response in the unintended direction; inactive = score below 0.9.

Assays:
[1] = target: human MET Proto-Oncogene, Receptor Tyrosine Kinase (MET), MET (gene 4233) (UniProt P08581); assay: NVS_ENZ_hMet: NovaScreen (NVS) Enzymatic Assay for human MET Proto-Oncogene, Receptor Tyrosine Kinase (MET) (AID 2283180)
human MET Proto-Oncogene, Receptor Tyrosine Kinase (MET), MET (gene 4233), sequence (P08581 whole entry, looked up): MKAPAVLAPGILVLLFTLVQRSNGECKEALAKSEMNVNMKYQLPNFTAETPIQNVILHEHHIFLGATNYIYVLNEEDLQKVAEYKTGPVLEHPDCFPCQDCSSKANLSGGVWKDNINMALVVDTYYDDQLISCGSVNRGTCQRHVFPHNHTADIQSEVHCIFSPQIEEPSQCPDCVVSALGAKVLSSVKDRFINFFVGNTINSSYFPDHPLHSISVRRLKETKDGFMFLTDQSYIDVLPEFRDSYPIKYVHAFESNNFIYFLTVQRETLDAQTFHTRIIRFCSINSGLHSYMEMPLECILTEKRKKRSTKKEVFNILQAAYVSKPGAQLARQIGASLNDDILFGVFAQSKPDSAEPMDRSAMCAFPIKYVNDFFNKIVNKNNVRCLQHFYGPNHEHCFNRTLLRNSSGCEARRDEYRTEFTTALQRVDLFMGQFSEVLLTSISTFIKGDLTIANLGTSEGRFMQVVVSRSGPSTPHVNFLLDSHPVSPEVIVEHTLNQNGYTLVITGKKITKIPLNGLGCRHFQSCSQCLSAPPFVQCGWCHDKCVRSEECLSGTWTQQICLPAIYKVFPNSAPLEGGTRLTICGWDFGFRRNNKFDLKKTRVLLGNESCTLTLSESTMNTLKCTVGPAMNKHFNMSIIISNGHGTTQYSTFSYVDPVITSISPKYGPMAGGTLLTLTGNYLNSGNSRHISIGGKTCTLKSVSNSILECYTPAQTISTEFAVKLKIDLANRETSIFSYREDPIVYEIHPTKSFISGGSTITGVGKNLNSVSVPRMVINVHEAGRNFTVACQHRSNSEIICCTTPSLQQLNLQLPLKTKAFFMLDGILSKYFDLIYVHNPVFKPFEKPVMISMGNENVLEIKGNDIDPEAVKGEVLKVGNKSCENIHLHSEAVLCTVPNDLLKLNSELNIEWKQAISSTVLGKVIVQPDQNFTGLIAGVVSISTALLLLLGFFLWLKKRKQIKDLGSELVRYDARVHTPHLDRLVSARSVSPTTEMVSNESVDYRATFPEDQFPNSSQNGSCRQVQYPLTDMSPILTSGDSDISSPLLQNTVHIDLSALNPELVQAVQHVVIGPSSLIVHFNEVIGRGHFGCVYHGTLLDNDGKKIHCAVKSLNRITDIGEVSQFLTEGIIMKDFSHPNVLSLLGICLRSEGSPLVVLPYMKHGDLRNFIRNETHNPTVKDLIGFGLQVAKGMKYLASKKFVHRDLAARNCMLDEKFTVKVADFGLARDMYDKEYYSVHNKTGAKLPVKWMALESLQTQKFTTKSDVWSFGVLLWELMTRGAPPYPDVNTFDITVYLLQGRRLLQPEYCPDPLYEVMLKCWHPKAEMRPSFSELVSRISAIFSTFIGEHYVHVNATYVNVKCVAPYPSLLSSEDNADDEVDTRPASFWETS
Procedure, shortened: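 Cell-free MET kinase assay using recombinant protein and fluorescent substrate, with mobility-shift separation; read 1 h after dosing. Primary duplicate at 25 uM; actives in singleton concentration-response to 50 uM maximum. Signal loss versus DMSO.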

[2] = target: Glycogen synthase kinase-3 beta (Homo sapiens) (UniProt P49841); assay: NVS_ENZ_hGSK3b: NovaScreen (NVS) Enzymatic Assay for human Glycogen Synthase Kinase-3 beta (GSK3b) (AID 2283165)
Glycogen synthase kinase-3 beta (Homo sapiens), sequence (P49841 whole entry, looked up): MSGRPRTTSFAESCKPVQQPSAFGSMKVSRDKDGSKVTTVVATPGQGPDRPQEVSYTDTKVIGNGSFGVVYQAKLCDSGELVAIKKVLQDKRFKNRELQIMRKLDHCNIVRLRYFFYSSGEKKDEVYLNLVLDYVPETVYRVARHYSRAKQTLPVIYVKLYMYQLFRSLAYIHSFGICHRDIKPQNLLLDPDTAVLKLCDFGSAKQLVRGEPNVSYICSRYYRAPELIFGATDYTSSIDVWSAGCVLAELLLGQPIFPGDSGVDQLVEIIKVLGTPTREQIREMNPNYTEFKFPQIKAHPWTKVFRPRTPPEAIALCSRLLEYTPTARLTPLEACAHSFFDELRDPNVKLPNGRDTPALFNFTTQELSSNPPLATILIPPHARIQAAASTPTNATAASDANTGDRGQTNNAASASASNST
Procedure, shortened: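 Recombinant enzyme with specific fluorescent substrate, 1 h, product separated by electrophoretic mobility shift. Primary duplicate screen at 25 uM; actives (e.g. 30% inhibition) followed in singleton concentration-response to 50 uM. Signal loss fitted versus DMSO.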

[3] = target: human Matrix Metalloproteinase-1 (MMP1), MMP1 (gene 4312) (UniProt P03956); assay: NVS_ENZ_hMMP1: NovaScreen (NVS) Enzymatic Assay for human Matrix Metalloproteinase-1 (MMP1) (AID 2283181)
human Matrix Metalloproteinase-1 (MMP1), MMP1 (gene 4312), sequence (P03956 whole entry, looked up): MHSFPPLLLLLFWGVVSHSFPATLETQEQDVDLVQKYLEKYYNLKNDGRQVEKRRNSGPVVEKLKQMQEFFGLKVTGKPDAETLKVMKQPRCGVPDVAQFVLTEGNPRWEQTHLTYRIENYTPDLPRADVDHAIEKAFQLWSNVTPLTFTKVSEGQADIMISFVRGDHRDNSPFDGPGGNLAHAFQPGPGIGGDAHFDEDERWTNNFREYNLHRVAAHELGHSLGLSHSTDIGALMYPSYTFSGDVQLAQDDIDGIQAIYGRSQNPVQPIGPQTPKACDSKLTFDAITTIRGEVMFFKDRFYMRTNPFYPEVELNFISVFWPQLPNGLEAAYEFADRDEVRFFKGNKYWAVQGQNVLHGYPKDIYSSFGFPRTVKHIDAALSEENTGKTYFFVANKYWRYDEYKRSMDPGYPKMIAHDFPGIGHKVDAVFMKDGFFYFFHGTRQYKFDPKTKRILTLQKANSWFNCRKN
Procedure, shortened: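 Human MMP1 enzyme activity measured by fluorescence 1 h after dosing, cell-free, with a specific substrate. Screened in duplicate at 25 uM; hits (e.g. 30% inhibition) run in concentration-response up to 50 uM; loss of signal versus DMSO.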

[4] = target: Mitogen-activated protein kinase 3 (Homo sapiens) (UniProt P27361); assay: NVS_ENZ_hMAPK3: NovaScreen (NVS) Enzymatic Assay for human Mitogen-Activated Protein Kinase 3 (MAPK 3) (AID 2283177)
Mitogen-activated protein kinase 3 (Homo sapiens), sequence (P27361 whole entry, looked up): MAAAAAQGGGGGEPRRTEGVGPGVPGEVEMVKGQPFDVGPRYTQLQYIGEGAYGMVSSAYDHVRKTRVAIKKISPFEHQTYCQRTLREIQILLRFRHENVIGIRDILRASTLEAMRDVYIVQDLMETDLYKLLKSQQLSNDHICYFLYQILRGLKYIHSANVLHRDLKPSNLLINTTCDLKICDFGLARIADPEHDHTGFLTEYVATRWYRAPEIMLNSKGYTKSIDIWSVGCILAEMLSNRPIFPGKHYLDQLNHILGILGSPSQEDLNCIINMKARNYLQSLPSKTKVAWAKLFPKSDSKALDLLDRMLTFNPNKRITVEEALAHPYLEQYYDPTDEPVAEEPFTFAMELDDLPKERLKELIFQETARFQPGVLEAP
Description: (§1) NVS_ENZ_hMAPK3 is a biochemical, single-readout assay that uses extracted gene-proteins in a cell-free assay. Measurements were taken 1 hour after chemical dosing in a 384-well plate.NVS_ENZ_hMAPK3 is one of one assay component(s) measured or calculated from the NVS_ENZ_hMAPK3 assay. It is designed to make measurements of enzyme activity, a form of enzyme reporter, as detected with fluorescence intensity signals by Fluorescence and electrophoretic mobility shift technology.Data from the assay component NVS_ENZ_hMAPK3 was analyzed into 1 assay endpoint. This assay endpoint, NVS_ENZ_hMAPK3, was analyzed in the positive analysis fitting direction relative to DMSO as the negative control and baseline of activity. Using a type of enzyme reporter, loss-of-signal activity can be used to understand changes in the enzymatic activity as they relate to the gene MAPK3. Furthermore, this assay endpoint can be referred to as a primary readout, because this assay has produced multiple assay endpoints where this one serves a enzymatic activity function. To generalize the intended target to other relatable targets, this assay endpoint is annotated to the kinase intended target family, where the subfamily is serine/threonine kinase.
Binding assays used specific radioligands (tritiated, iodinated) with non-radioactive competitive displacement ligands in agonist or antagonist protocols (as indicated) and various reference compounds and inhibitors to titrate specific binding to receptors and transporters. Most enzyme assays (CYPs, kinases, phosphatases, proteases, HDACs) used recombinant protein and specific substrates (fluorescence mostly, some colorimetric and radioactive) and inhibitors, followed by a biochemical separation of substrate and product. All assays for the biochemical HTS were initially run in duplicate at a single concentration (10 uM for CYP450 assays and 25 uM for all others). Assay-chemical combinations meeting a pre-defined threshold (e.g., 30% inhibition and other criteria defined below) were then run in singleton concentration-response format with maximum concentration of 20 uM for CYPs and 50 uM for all others. Each assay was run with positive and negative controls, and concurrent controls on every plate. The follow-up (secondary) screen tested active chemical-pairs in concentration series, as well as a few additional assays not tested in the primary screen, some selected negative inactives, and several cases re-run in the concentration series for confirmatory purposes.

[5] = target: human IkappaB Kinase alpha (IKKa), CHUK (gene 1147) (UniProt O15111); assay: NVS_ENZ_hIKKa: NovaScreen (NVS) Enzymatic Assay for human IkappaB Kinase alpha (IKKa) (AID 2283167)
human IkappaB Kinase alpha (IKKa), CHUK (gene 1147), sequence (O15111 whole entry, looked up): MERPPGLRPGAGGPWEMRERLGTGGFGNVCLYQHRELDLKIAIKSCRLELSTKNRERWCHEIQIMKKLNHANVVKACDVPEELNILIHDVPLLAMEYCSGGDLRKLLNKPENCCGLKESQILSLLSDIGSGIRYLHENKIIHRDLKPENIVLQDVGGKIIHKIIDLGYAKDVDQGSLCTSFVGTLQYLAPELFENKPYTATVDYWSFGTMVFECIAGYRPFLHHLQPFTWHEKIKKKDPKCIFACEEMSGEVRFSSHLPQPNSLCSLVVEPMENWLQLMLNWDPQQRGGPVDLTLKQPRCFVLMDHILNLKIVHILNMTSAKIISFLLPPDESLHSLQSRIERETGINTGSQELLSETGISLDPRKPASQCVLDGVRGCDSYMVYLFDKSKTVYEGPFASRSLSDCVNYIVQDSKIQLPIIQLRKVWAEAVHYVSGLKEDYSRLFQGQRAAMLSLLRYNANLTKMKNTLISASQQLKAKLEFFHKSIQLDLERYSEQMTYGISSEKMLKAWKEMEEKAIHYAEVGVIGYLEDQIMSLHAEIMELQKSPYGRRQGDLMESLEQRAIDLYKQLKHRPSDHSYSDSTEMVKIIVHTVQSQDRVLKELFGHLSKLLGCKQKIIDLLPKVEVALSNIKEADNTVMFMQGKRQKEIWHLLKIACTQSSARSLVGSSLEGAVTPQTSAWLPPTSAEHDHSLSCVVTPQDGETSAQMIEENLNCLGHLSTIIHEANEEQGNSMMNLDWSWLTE
Procedure, shortened: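 Cell-free recombinant human IKKa with fluorescent substrate, product separated by electrophoretic mobility shift; read 1 hour after dosing. Primary screen duplicate at 25 uM, actives then concentration-response up to 50 uM; loss of signal relative to DMSO.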

[6] = target: human LYN Proto-Oncogene, Src family Tyrosine Kinase (LynA), LYN (gene 4067) (UniProt P07948); assay: NVS_ENZ_hLynA: NovaScreen (NVS) Enzymatic Assay for human LYN Proto-Oncogene, Src family Tyrosine Kinase (LynA) (AID 2283173)
Procedure, shortened: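 Recombinant kinase with fluorescent substrate; product separated from substrate by electrophoretic mobility shift and read 1 h after dosing. Duplicate screen at 25 uM, then concentration-response up to 50 uM; activity scored as signal loss against DMSO.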

[7] = target: human Janus Kinase 2 (Jak2), JAK2 (gene 3717) (UniProt O60674); assay: NVS_ENZ_hJak2: NovaScreen (NVS) Enzymatic Assay for human Janus Kinase 2 (Jak2) (AID 2283169)
Procedure, shortened: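 Cell-free recombinant human JAK2 enzyme activity assay, fluorescence/electrophoretic mobility shift read 1 h after dosing. Screened in duplicate at 25 uM, then concentration-response up to 50 uM; activity as signal loss relative to DMSO.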

[8] = target: human MAP Kinase-Activated Protein Kinase 2 (MAPKAPK2), MAPKAPK2 (gene 9261) (UniProt P49137); assay: NVS_ENZ_hMAPKAPK2: NovaScreen (NVS) Enzymatic Assay for human MAP Kinase-Activated Protein Kinase 2 (MAPKAPK2) (AID 2283178)
human MAP Kinase-Activated Protein Kinase 2 (MAPKAPK2), MAPKAPK2 (gene 9261), sequence (P49137 whole entry, looked up): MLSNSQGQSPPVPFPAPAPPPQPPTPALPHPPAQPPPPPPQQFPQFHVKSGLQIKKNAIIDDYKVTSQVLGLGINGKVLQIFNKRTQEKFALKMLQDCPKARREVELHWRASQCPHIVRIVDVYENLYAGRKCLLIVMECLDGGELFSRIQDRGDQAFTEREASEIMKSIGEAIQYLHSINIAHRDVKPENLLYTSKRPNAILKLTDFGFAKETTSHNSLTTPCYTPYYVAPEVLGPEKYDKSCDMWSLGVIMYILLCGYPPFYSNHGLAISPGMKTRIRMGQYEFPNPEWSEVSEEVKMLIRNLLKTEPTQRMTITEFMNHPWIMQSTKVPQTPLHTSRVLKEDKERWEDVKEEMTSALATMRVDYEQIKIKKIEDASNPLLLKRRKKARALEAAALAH
Procedure, shortened: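 Cell-free recombinant human MAPKAPK2 activity measured by fluorescence with electrophoretic mobility shift separation of substrate and product, 1 hr after dosing. Loss of signal versus DMSO; primary screen at 25 uM, concentration-response up to 50 uM.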

[9] = target: Protein deacetylase HDAC6 (Homo sapiens) (UniProt Q9UBN7); assay: NVS_ENZ_hHDAC6: NovaScreen (NVS) Enzymatic Assay for human Histone Deacetylase 6 (HDAC6) (AID 2283164)
Protein deacetylase HDAC6 (Homo sapiens), sequence (Q9UBN7 whole entry, looked up): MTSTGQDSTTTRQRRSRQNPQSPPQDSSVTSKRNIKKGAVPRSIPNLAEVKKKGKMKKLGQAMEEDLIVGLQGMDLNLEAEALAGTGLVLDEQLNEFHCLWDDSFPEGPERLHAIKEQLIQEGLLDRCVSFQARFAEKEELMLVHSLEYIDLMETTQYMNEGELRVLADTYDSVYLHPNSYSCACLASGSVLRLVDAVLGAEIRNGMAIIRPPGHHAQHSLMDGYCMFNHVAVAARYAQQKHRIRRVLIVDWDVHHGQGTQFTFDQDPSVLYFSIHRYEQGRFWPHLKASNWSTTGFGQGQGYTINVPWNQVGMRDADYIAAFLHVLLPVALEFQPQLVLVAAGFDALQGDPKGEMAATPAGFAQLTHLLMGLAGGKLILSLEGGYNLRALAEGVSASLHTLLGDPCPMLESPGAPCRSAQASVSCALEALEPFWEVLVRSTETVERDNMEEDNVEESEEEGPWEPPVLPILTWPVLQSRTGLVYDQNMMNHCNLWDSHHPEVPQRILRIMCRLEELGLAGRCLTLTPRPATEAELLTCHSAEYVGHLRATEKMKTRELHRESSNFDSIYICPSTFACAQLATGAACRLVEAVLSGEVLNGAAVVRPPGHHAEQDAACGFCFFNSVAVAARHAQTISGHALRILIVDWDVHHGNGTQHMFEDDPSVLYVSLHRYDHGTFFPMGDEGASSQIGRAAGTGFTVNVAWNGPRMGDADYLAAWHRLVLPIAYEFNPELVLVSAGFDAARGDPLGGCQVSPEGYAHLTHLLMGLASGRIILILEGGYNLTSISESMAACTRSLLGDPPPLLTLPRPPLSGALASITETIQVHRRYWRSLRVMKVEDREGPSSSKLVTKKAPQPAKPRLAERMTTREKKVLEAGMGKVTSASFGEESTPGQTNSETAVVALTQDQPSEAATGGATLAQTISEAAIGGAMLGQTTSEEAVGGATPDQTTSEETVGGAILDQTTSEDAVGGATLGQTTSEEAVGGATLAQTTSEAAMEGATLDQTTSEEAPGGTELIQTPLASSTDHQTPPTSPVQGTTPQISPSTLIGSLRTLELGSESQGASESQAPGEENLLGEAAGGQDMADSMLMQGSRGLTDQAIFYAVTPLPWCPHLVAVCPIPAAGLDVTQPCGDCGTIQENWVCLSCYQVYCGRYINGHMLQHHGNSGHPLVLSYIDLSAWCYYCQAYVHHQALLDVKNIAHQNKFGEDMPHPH
Description: as §1, with “NVS_ENZ_hHDAC6” for “NVS_ENZ_hMAPK3”, “plate.NVS_ENZ_hHDAC6” for “plate.NVS_ENZ_hMAPK3”, “NVS_ENZ_hHDAC6,” for “NVS_ENZ_hMAPK3,”, “HDAC6.” for “MAPK3.”, “hydrolase” for “kinase”, “histone deacetylase.” for “serine/threonine kinase.”
Binding assays used specific radioligands (tritiated, iodinated) with non-radioactive competitive displacement ligands in agonist or antagonist protocols (as indicated) and various reference compounds and inhibitors to titrate specific binding to receptors and transporters. Most enzyme assays (CYPs, kinases, phosphatases, proteases, HDACs) used recombinant protein and specific substrates (fluorescence mostly, some colorimetric and radioactive) and inhibitors, followed by a biochemical separation of substrate and product. All assays for the biochemical HTS were initially run in duplicate at a single concentration (10 uM for CYP450 assays and 25 uM for all others). […]

[10] = target: human Mitogen-Activated Protein Kinase 1 (MAPK 1), MAPK1 (gene 5594) (UniProt P28482); assay: NVS_ENZ_hMAPK1: NovaScreen (NVS) Enzymatic Assay for human Mitogen-Activated Protein Kinase 1 (MAPK 1) (AID 2283175)
Procedure, shortened: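 Cell-free recombinant human MAPK1 enzymatic assay, fluorescence/electrophoretic mobility shift read at 1 h; loss of signal vs DMSO. Primary screen in duplicate at 25 uM; actives (e.g. ≥30% inhibition) run as concentration-response up to 50 uM.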

SMILES: CN(C)C(=S)SSC(=S)N(C)C
- outcome [1]: inactive

SMILES: Cc1ccc(-c2c(Cl)nc(C#N)n2S(=O)(=O)N(C)C)cc1
- AC50 [2]: 18.2 µM (active)

SMILES: CC(C)C1(C)N=C(c2nc3ccccc3cc2C(=O)O)NC1=O (configuration not stated)
- outcome [3]: inactive

SMILES: COc1cnc(OC)n2nc(NS(=O)(=O)c3c(OCC(F)F)cccc3C(F)(F)F)nc12
- outcome [4]: inactive

SMILES: CC(C)(C)c1ccc(CSc2cnn(C(C)(C)C)c(=O)c2Cl)cc1
- outcome [5]: inactive

SMILES: COc1nc(C)nc(NC(=O)NS(=O)(=O)c2ccccc2CCC(F)(F)F)n1
- outcome [1]: inactive

SMILES: COc1nc(C)nc(NC(=O)NS(=O)(=O)c2ccccc2Cl)n1
- outcome [2]: inactive

SMILES: COC(=O)c1ccccc1C(=O)OC
- outcome [6]: inactive

SMILES: CO/C=C(/C(=O)OC)c1ccccc1Oc1cc(Oc2ccccc2C#N)ncn1
- outcome [5]: inactive

SMILES: CCNc1nc(Cl)nc(NCC)n1
- outcome [4]: inactive

SMILES: CCCC1COC(Cn2cncn2)(c2ccc(Cl)cc2Cl)O1 (configuration not stated)
- AC50 [3]: 6.45 µM (active)

SMILES: COc1ccc(C(c2ccc(OC)cc2)C(Cl)(Cl)Cl)cc1
- outcome [4]: inactive

SMILES: C=CCC1=C(C)C(OC(=O)C2C(C=C(C)C)C2(C)C)CC1=O (configuration not stated)
- AC50 [3]: 8.92 µM (active)

SMILES: CCCN(CCC)c1c([N+](=O)[O-])cc(S(N)(=O)=O)cc1[N+](=O)[O-]
- outcome [2]: inactive
- outcome [7]: inactive
- outcome [1]: inactive

SMILES: CNC(=S)S
- outcome [2]: inactive
- outcome [5]: inactive
- outcome [4]: inactive
- outcome [8]: inactive
- outcome [1]: inactive

SMILES: CCCCNC(=O)OCC#CI
- AC50 [9]: 25 µM (active)
- outcome [9]: inactive
- outcome [6]: inactive

SMILES: C=CCC1=C(C)[C@@H](OC(=O)[C@@H]2[C@@H](C=C(C)C)C2(C)C)CC1=O
- outcome [10]: inactive
- outcome [4]: inactive

SMILES: CS/C(C)=N/OC(=O)N(C)SN(C)C(=O)O/N=C(\C)SC
- outcome [9]: inactive
